Measured values reported in PubChem BioAssay AID504585 (National Center for Advancing Translational Sciences (NCATS), 2011).
Results filed as inconclusive are left out. Active and inactive are the calls of the source.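 Rule for the calls: active = NMR saturation transfer binding signal to menin that a known MLL-derived binding peptide displaces; inconclusive = NMR binding signal present but the peptide does not displace it; inactive = no NMR binding signal.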

Each molecule was assayed against Menin (Homo sapiens) (UniProt O00255) (assay: Confirmation of Inhibitors Targeting the Menin-MLL Interaction in MLL Related Leukemias: Binding Confirmation with NMR Saturation Transfer Difference). Settings: recombinant menin.
Chain of Menin (Homo sapiens) (O00255 whole entry, looked up, the tested form may be a part): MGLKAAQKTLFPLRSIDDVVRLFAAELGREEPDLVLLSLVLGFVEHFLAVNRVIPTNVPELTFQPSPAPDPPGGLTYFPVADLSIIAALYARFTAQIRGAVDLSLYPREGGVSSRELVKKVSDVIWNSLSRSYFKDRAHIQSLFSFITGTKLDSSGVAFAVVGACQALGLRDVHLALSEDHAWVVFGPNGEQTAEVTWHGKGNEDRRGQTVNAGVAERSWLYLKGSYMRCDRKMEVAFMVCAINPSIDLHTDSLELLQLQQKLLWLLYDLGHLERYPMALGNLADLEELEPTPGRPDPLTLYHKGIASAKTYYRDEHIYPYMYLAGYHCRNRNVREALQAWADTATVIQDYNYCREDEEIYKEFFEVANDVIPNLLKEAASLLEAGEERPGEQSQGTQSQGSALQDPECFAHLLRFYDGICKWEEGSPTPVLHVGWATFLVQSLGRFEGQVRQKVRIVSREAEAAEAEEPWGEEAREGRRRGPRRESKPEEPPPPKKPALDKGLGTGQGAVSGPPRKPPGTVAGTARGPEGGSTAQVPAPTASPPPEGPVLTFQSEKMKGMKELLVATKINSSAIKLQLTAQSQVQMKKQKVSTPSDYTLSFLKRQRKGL
Excerpt: qHTS Assay for Inhibitors Targeting the Menin-MLL Interaction in MLL Related Leukemias NIH Chemical Genomics Center [NCGC] NIH Molecular Libraries Probe Centers Network [MLPCN] MLPCN Grant: MH084875-01A1 Assay Submitter (PI): Jolanta Grembecka, Tomasz Cierpicki, University of Virginia Translocations of the MLL (Mixed Lineage Leukemia) gene are frequently found in human leukemias affecting both children and adults. Fusion of MLL to one of more than 60 genes results in generation of oncogenic proteins upregulating Hox genes, which are vital to blood cell development. Patients harboring fusion of the MLL gene suffer from aggressive leukemias and respond poorly to available therapies. All of the oncogenic fusion proteins have a preserved N-terminal fragment of MLL that has been identified to interact with menin. It has been recently discovered that association with menin is critical to the leukemogenic activity of the MLL fusion oncoproteins. Selective targeting of the menin-MLL interaction could provide an attractive therapeutic approach to develop novel drugs for MLL-related leukemias. Small molecules blocking the menin-MLL interaction should reverse the oncogenic potential of MLL fusion proteins. We have developed and optimized a fluorescence polarization-based assay for the identification of Menin-MLL inhibitors. The assay was run employing two different MLL-derived peptides. The present assay uses a 12 amino acid peptide labeled with fluorescein at its N-terminus. This peptide consists of the menin high affinity binding motif from MLL and is potently bound by menin. Another peptide with a mutated sequence, labeled with Texas Red, was used in parallel as a less stringent screen for inhibitors. The present assay uses an orthogonal technique to identify those compounds specifically interacting with the target protein.
NMR samples for the saturation transfer difference (STD) experiments contained 2.5uM menin solution in 50 mM phosphate buffer, 50 mM NaCl, 1mM DTT, pH= 7.5, with 5% of D2O, final volume 150 uL. The compounds were added as stock solutions in DMSO to final 100 uM concentration and 5% DMSO. All NMR experiments were recorded using 600 MHz Bruker Avance III spectrometer at 25C. Samples for the competition STD experiments contained additional MBM1 peptide at final concentration of 25 uM and the measurements were carried out is the same way as described above for STD experiments.

Compound | outcome
CCOc1cc(CNCCc2ccc(S(N)(=O)=O)cc2)ccc1OCc1ccccc1 | active; true
O=C(C[N+]12CC[N+](CC(=O)c3ccc(F)cc3)(CC1)CC2)c1ccc(F)cc1 | active; true
N#Cc1ccc(OCC(O)CN2CCN(C(c3ccccc3)c3ccccc3)CC2)cc1 (stereo unspecified) | active; true
Cc1sc2ncnc(NC3CCN(Cc4ccccc4)CC3)c2c1C | active; true
O=C(CS)Nc1ccc2ccccc2c1 | inactive; false
CCN(CC)Cc1cc2[nH]c3c4ccc(Cl)cc4ncc3c2cc1OC | inactive; false
CN(C)c1ccc(C2CC(=O)C=C(Nc3ccccc3N)C2)cc1 (stereo unspecified) | inactive; false
CCOC(=O)c1cnc2ccc(OCC)cc2c1N1CCN(C)CC1 | active; true
CCCC(c1nnnn1Cc1cccs1)N1CCN(C2CCCC2)CC1 (stereo unspecified) | active; true
CC(=O)NC1C(=O)N(CCN2CCOCC2)c2ccc(Cl)cc21 (stereo unspecified) | inactive; false
CC(=O)NC1C(=O)N(CCN2CCOCC2)c2ccc(C)cc21 (stereo unspecified) | inactive; false
C[C@H](NC(=O)c1cc2c(cn1)[nH]c1ccccc12)C(=O)O | inactive; false
CCOc1ccc2c(c1)C(NC(C)=O)C(=O)N2CCN1CCOCC1 (stereo unspecified) | inactive; false
COc1ccccc1C(=O)Nc1ccnn1C1CCN(CC2CC=CCC2)CC1 (stereo unspecified) | active; true
CCc1ccc2c(c1)C(NC(C)=O)C(=O)N2CCN1CCOCC1 (stereo unspecified) | inactive; false
CCC(c1nnnn1Cc1ccc(F)cc1)N1CCN(C2CCCCC2)CC1 (stereo unspecified) | active; true
